According to publication PMC4336329 (PLoS ONE, 2015):
About 2,200 (0.71%) of roughly 310,000 compounds showed an effect of 50% or more. Effects have a minus sign here. The list comes from a sample in which strong results are over-represented; it also holds similar structures and randomly drawn compounds.

These compounds were tested against human ether-à-go-go-related gene (hERG) potassium channel (human, UniProt Q12809) (assay: primary screen, population patch clamp on CHO cells stably expressing hERG; higher = less effect of the substance).
Description: Briefly, Chinese hamster ovary (CHO) cells stably expressing the hERG channel were dislodged from tissue culture flasks and dispensed into PPC plates. […] During the recording, background leak currents were estimated by a 100 ms step to -80 mV from an initial holding potential of -70 mV and subtracted from the subsequent current measurement. The campaign was conducted in two phases using slight differences in recording protocol. In the first phase, the initial voltage pulse used a 100 ms step to -30 mV from a holding potential of -70 mV, a 2 s conditioning step to +25 mV, and a 2 s test step to -30 mV. During the second phase of the screen, the potential during the conditioning step was raised to +45 mV. In both phases of the campaign, a secondary voltage pulse was applied using the same parameters as the second phase initial pulse. The initial and secondary pulses were applied in the absence of compound, and upon application of 1 μM and 10 μM test concentrations. Small molecule effects on hERG current density were quantified by […].

Chain of human ether-à-go-go-related gene (hERG) potassium channel (Q12809 whole entry, looked up): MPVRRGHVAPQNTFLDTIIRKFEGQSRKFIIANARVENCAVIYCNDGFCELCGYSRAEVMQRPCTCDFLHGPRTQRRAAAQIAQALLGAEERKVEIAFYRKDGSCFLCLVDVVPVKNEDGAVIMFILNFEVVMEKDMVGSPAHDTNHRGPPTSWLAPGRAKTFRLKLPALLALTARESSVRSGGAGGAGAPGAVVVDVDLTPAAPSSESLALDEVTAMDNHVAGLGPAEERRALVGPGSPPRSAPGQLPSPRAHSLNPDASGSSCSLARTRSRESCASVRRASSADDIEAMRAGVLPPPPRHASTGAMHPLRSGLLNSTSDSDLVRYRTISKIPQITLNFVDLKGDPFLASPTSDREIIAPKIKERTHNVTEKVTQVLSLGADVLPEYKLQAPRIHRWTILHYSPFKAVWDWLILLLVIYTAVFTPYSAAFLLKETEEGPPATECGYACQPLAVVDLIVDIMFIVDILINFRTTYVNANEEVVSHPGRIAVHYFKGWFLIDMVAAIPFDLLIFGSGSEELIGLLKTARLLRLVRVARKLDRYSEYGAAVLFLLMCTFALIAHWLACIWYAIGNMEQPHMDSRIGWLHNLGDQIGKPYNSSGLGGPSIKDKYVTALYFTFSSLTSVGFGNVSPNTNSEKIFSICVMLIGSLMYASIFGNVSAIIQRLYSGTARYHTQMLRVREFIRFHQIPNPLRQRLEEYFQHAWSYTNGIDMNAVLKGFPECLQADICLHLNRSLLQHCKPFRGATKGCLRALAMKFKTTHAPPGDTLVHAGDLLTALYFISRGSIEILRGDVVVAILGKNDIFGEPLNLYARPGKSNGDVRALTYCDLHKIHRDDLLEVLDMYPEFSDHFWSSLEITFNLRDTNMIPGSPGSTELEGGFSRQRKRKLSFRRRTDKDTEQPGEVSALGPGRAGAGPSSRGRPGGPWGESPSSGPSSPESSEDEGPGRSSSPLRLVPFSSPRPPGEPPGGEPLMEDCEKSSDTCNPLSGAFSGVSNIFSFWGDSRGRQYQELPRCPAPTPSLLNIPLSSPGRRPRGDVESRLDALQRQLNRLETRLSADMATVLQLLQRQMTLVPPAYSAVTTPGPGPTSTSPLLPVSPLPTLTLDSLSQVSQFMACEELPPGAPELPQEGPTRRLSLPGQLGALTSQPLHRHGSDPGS

Row | Compound | hERG current change (%, negative = inhibition) at 1uM [%]
1 | CN1CCN(c2nc(-c3ccc(Cl)c(Cl)c3)nc3ccccc23)CC1 | 9.87
2 | Cl.OC(c1ccccc1)(c1ccccc1)C1CN2CCC1CC2 (stereo not shown) | -1.7
3 | CCOC(=O)C1CCCN(Cc2nc(N)nc(Nc3ccc(Cl)cc3)n2)C1 (stereo not shown) | -71.6
4 | CCCOc1ccc(N2CC(C(=O)NC3=NCCS3)CC2=O)cc1 (stereo not shown) | -26
5 | Cc1cc2ccccc2c(=O)n1CC(=O)NCc1ccco1 | 18.5
6 | O=C(NCc1ccccc1)/C(=C\c1ccccc1)NC(=O)c1ccco1 | 11.9
7 | C=CCc1ccc(OCC(O)CN2CCN(c3ccccc3OC)CC2)c(OC)c1.Cl (stereo not shown) | 8.86
8 | CN1CCN(C(=O)/C(=C\c2cccs2)NC(=O)c2cccs2)CC1 | -77.3
9 | CCN(CC)c1ccc(CNc2nc3ccccc3n2CCN2CCCCC2)cc1 | -18
10 | Cc1ccc2[nH]cc(C(=O)CCl)c2c1 | 15.2
11 | CCOC(=O)c1sc(NC(=O)CCN2CCN(C)CC2)c(C(=O)OCC)c1C | -15.3
12 | Cc1csc(NC(=O)CSc2nnc(C)c(=O)n2N)n1 | 1.29
13 | O=C(Cn1nnc(-c2ccc(Cl)cc2)n1)NC1CCS(=O)(=O)C1 (stereo not shown) | 0.0052
14 | C=CCNc1cnn(-c2ccc(C)cc2)c(=O)c1Sc1ccc(C)cc1 | 13.8
15 | COc1c2c(cc3c1C(CC(O)Cc1ccccc1)N(C)CC3)OCO2 (stereo not shown) | -14
16 | COc1cccc(C(=O)OCC(=O)NC(C)CCc2ccccc2)c1O (stereo not shown) | 13.8
17 | COCCCn1c(=NC(=O)c2ccccc2)c(C#N)cc2c(=O)n3cccc(C)c3nc21 | -49
18 | CN(C)CCCN(C(=O)COc1ccccc1)c1nc2c(F)cccc2s1.Cl | -55.8
19 | C=C(C)CNC(=O)c1ccc(OC2CCN(S(=O)(=O)N(C)C)CC2)cc1 | 13.2
20 | Cc1ccc(C(=O)c2cc(Br)ccc2N)cc1 | 12.5
21 | O=C(N/C(=C/c1cccnc1)C(=O)N1CCCCCC1)c1ccccc1 | 6.71
22 | Cn1c(=O)c2c(nc(N3CCCC3)n2C)n(C)c1=O | 12.6
23 | O=C1CC2(CCN(C(=O)c3ccccc3Br)CC2)Oc2ccccc21 | -51.4
24 | Cc1[nH]n(-c2ccc([N+](=O)[O-])cc2)c(=O)c1C=NCC1CCCO1 (stereo not shown) | 7.67
25 | CCc1ccc(NC(=O)C(=O)NCCN2CCN(S(C)(=O)=O)CC2)cc1 | 18.2
26 | COc1ccc(Br)c(C(=O)OCC(=O)NC2CCCCCC2)c1 | -1.39
27 | CC(=O)c1ccc(-n2ccnc2)cc1 | 7.14
28 | COCCNC(=S)Nc1ccc2nc(N3CCCC3)cc(C)c2c1 | -50.5

Row | Compound | hERG current change (%, negative = inhibition) at 1uM [%]
29 | O=C(CNCc1cccc2ccccc12)Nc1ccccc1[N+](=O)[O-] | 1.68
30 | CCOC(=O)C1CCN(Cc2ccc(Cl)nc2)CC1 | 11.6
31 | Cc1c(Cl)cccc1-c1ccc(C(=O)N2CCN(c3ccc([N+](=O)[O-])cc3)CC2)o1 | -1.98
32 | O=C(Nc1ccc2oc(-c3ccccc3F)nc2c1)c1ccc2c(c1)OCCO2 | 3.14
33 | O=C(C1CCN(C2CCN(Cc3ccc4cc(F)ccc4n3)CC2)CC1)N1CCCC1 | -78.3
34 | CCOc1ccccc1NC1c2ccccc2C(=O)N1Cc1ccco1 (stereo not shown) | 7.42
35 | CCC(C)(C)NC(=O)CN(C(=O)c1snc(C(N)=O)c1N)c1ccc2c(c1)OCO2 | 3.43
36 | CCOC(=O)Cc1nnc(-c2ccccc2)o1 | 5.78
37 | CN1/C(=C\C=Nc2ccc3ccccc3c2)C(C)(C)c2ccccc21 | -75.1
38 | CCOC(=O)c1c(NC(=O)CCS(=O)(=O)c2ccccc2)sc2c1CCN(C(C)C)C2.Cl | -64.6
39 | Cc1ccc(-n2ncc3c2CC(C)(C)CC3NC(=O)c2cc[n+]([O-])cc2)cc1 (stereo not shown) | -62.7
40 | CC(C)CNS(=O)(=O)c1ccc(CCC(=O)N2CCN(c3ccccc3)CC2)cc1 | -61.5
41 | O=C(CSc1nc2ccccc2c(=O)n1Cc1ccco1)N1CCCCCC1 | -82.8
42 | CCOc1ccc(-n2c(SCc3ccc(C#N)cc3)nnc2-c2cccnc2)cc1 | -65.1
43 | COc1cc(C(=O)O)ccc1OCc1ccncc1 | 14.1
44 | CC(C)C[C@@H](CO)NC(=O)CC[C@H](NC(=O)OC(C)(C)C)C(=O)N(Cc1ccccc1)Cc1ccccc1 | 16
45 | O=C(c1ccco1)N1C(=O)c2cccc3c(S(=O)(=O)N4CCCC4)ccc1c23 | 6.3
46 | CC(C)CCNC(=O)C12CN(Cc3ccccc3)CC1C(c1cccc([N+](=O)[O-])c1)=NO2 (stereo not shown) | 9.69
47 | COc1ccc(-n2c(-c3ccc(Cl)cc3)c[n+]3c2CCCCC3)cc1.[Br-] | 8.19
48 | O=C(CNC(=O)C12CC3CC(CC(C3)C1)C2)NC1=NCCS1 | 12.3
49 | COc1ccc(-c2cc(-c3ccc(C)cc3)nc(SCc3nnc(-c4ccccc4)o3)c2C#N)cc1OC | 8.98
50 | COC(=O)c1c(C)[nH]c(C(=O)C(C)OC(=O)C2CC2)c1C (stereo not shown) | 10
51 | CCCCn1c(O)c(C(=O)/C=C/c2ccc3c(c2)OCO3)c(=O)[nH]c1=O | 11.9
52 | CCc1cc(=O)oc2c(C)c(OCC(=O)NCCN3CCOCC3)ccc12 | 12.8
53 | CCC(=O)N1CCN(c2ccc(Cl)cc2NC(=O)c2ccc([N+](=O)[O-])o2)CC1 | 0.198
54 | OCC1(Cc2ccc(Cl)cc2)CCN(Cc2ccccc2F)CC1 | -18.4
55 | COc1ccc(C(C(O)C(=O)c2c[nH]c3ccccc23)N2CCN(c3ccccc3)CC2)cc1 (stereo not shown) | 4.75
